This passage reports Potency results from PubChem BioAssay (Tox21).

Inconclusive results are not listed. Calls of active or inactive are those of the source. Unless noted, calls come from the whole dose curve.

Assay [1] can be described thus: Nuclear factor erythroid 2-related factor 2/antioxidant responsive element (Nrf2/ARE) small molecule agonists: qHTS cell viability counter screen in human keratinocytes (AID 1919968; active = well fitted curve in the direction sought with a large enough effect in the repeat runs; an effect the other way counts as inactive or inconclusive; note: nearly all actives have a fitted effect of over 55% in size). The gist of the method: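 Stably transfected HaCaT (KeratinoSens), 1,500/well. Test agents in DMSO were applied for 23 h, 37 C/5% CO2. CellTiter-Fluor was incubated 1 h before the fluorescence read.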
For orientation: qHTS replaces the single test concentration by a dilution series.

Assay [2] in a line: Nuclear factor erythroid 2-related factor 2/antioxidant responsive element (Nrf2/ARE) small molecule agonists: luciferase reporter gene qHTS assay in human keratinocytes (AID 1919969). Note: nearly all actives have a fitted effect of over 35% in size. Note: potency is the fitted concentration of half-maximal effect. A general note: Reporter assays use an easily measured gene product as a stand-in for the process of interest.
Assay [3] addresses Gonadotropin-releasing hormone receptor (Homo sapiens) (UniProt P30968). The assay can be described thus: Human gonadotropin-releasing hormone receptor (GnRHR) small molecule agonists, calcium flux assay in GnRHR-HEK293 cells (AID 1920063). Note: nearly all actives have a fitted effect of over 35% in size. The procedure, abridged:
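Stable human GnRHR HEK293 line. 18 h plating, then calcium dye for 1 h at 37 C. Agonist-mode compound addition from DMSO stocks; fluorescence monitored 3 min.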
For orientation: Calcium assays in cells follow changes in intracellular calcium, usually with a dye or a luminescent sensor.

Assay [4] concerns the target KiSS-1 receptor (Homo sapiens) (UniProt Q969F8). The assay can be described thus: Human kisspeptin (KISS1R) small molecule agonists, calcium flux assay in KISS1R-HEK293 cells (AID 1920064; active = well fitted curve in the direction sought with a large enough effect in the repeat runs; an effect the other way counts as inactive or inconclusive). The procedure, abridged:
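After overnight (18 h) culture at 37 C/5% CO2, human KISS1R-HEK293 cells received calcium dye for 1 h, then test compound; emission at 540 nm (excitation 480 nm) was tracked for 3 min.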

Assay [5] can be described thus: G protein-coupled receptor (GPCR) small molecule agonists, calcium flux assay: HEK293 wild type cell line counter screen (AID 1920065). The gist of the method:
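Following 18 h incubation at 37 C/5% CO2, plates got calcium dye for 1 h; compounds, ATP or DMSO were then pinned in and fluorescence followed kinetically (480/540 nm).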

Assay [6] can be described thus: p53 small molecule agonists, cell-based qHTS assay with human liver microsomes: qHTS cell viability counter screen (AID 1963579). Note: nearly all actives have a fitted effect of over 45% in size. Note: potency is the fitted concentration of half-maximal effect. The procedure, abridged: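 Metabolically activated exposure: compounds, human liver microsomes and NADPH (0.5 mg/mL final apiece) were added to p53RE-bla cells seeded 5 h earlier, left 16 h at 37 C, and then assessed for viability by CellTiter-Glo luminescence.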

The nature of assay [7]: p53 small molecule agonists, cell-based qHTS assay with rat liver microsomes: qHTS cell viability counter screen (AID 1963580). Note: nearly all actives have a fitted effect of over 45% in size. The gist of the method: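 Cytotoxicity counter screen: intracellular ATP measured by CellTiter-Glo luminescence in the same wells as the beta-lactamase reporter read, on HCT-116 p53RE-bla cells exposed 16 h at 37 C to compounds with rat liver microsomes and NADPH, each 0.5 mg/mL final.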

The nature of assay [8]: p53 small molecule agonists, cell-based qHTS assay: qHTS cell viability counter screen (AID 1963581). Note: nearly all actives have a fitted effect of over 45% in size. The procedure, abridged:
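qHTS counter screen: 16 h compound exposure at 37 C of p53RE-bla HCT-116 cells (4,000 per well, seeded 5 h prior), cell viability by ATP luminescence.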

Assay [9] has as its target 5-hydroxytryptamine receptor 2A (Homo sapiens) (UniProt P28223). The assay can be described thus: 5-hydroxytryptamine receptor 2A (HTR2A) small molecule agonists, cell-based qHTS assay (AID 1963587). Note: nearly all actives have a fitted effect of over 30% in size. The procedure, abridged: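 CHO cells stably expressing human HTR2A, plated 18 h, loaded with calcium dye 1 h at 37 C. Agonist mode: compounds added and intracellular calcium fluorescence recorded kinetically for 2 min at 1 sec intervals.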

Assay [10] addresses Muscarinic acetylcholine receptor M1 (Homo sapiens) (UniProt P11229). The assay can be described thus: Cholinergic receptor muscarinic 1 (CHRM1) small molecule antagonists, cell-based qHTS assay (AID 1963588). Note: nearly all actives have a fitted effect of over 40% in size. The procedure, abridged:
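Compounds were tested at 15 concentrations in three independent runs. Dye-loaded CHRM1-CHO cells were exposed 5 min at room temperature before stimulation by acetylcholine added at 50nM. Intracellular calcium was read kinetically on FDSS for 3 min.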

Assay [11] shares this target. Description: Cholinergic receptor muscarinic 1 (CHRM1) small molecule agonists, cell-based qHTS assay (AID 1963589). Note: nearly all actives have a fitted effect of over 35% in size. The gist of the method:
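Kinetic fluorescence (1 s intervals) of calcium-sensitive dye in human M1 CHO cells after compound addition; cells pre-incubated 18 h at 37 C/5% CO2 and dye-loaded 1 h.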

Assay [12] concerns the target Beta-2 adrenergic receptor (Homo sapiens) (UniProt P07550). Description: Adrenergic beta2 receptor (ADRB2) small molecule antagonists, cell-based qHTS assay (AID 1963592). Note: series mostly up to about 92 µM; nearly all actives have a fitted effect of over 50% in size. The gist of the method: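 Assay format: CHO-ADRB2 cells, 18-20hr seeding at 37C/5% CO2, then compound plus 1nM isoproterenol agonist mix for 0.5hr RT. Homogeneous time-resolved fluorescence cAMP detection after 1hr, expressed as 665/615 nm ratio.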

For assay [13], the target named is D(2) dopamine receptor (Homo sapiens) (UniProt P14416). The assay can be described thus: Dopamine D2 receptor (DRD2) small molecule agonists, cell-based qHTS assay (AID 1963594). Note: nearly all actives have a fitted effect of over 35% in size. The gist of the method: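 HEK293 cells stably expressing human DRD2, pre-treated with PDE inhibitor Ro20-1724 (0.1 mM final) and compound 10 min at room temperature, then stimulated with NKH477 (200nM […]) for 30 min. cAMP read by HTRF (665/620 nm).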
Sequence of D(2) dopamine receptor (Homo sapiens) (P14416 whole entry, looked up): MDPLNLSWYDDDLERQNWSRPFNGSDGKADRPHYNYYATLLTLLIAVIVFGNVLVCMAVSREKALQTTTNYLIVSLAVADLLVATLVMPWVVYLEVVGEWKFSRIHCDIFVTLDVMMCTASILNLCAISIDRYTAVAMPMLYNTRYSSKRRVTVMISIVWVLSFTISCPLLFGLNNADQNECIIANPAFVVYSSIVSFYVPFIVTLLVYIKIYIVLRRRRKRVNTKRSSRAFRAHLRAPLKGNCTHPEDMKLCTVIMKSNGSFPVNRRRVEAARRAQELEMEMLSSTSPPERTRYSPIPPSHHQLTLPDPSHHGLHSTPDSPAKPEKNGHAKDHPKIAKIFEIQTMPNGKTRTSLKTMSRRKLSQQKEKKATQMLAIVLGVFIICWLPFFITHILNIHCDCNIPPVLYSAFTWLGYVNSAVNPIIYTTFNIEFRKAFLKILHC

For assay [14] the target is unchanged. The assay can be described thus: Dopamine D2 receptor (DRD2) small molecule antagonists, cell-based qHTS assay (AID 1963595; active = well fitted inhibition curve with a large enough effect in the signal ratio in the repeat runs, with a control signal flat; the % refers to the signal ratio). The gist of the method:
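Cells were plated and grown for 24 h at 37 °C. Ro20-1724 (0.1 mM final) went in first, then compound for 10 min. NKH477 (200 nM) with quinpirole (12 nM) followed for 30 min at RT, then HTRF detection reagents for 1 h.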

Assay [15] in a line: cAMP Responsive Elements (CRE) small molecule agonists, cell-based qHTS assay (AID 1963590). The gist of the method:
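Test agents in DMSO were incubated 3 h at 37 C/5% CO2 with CRE-bla HEK 293T cells seeded 18 h earlier; LiveBLAzer B/G FRET substrate was added and read after 2 h at room temperature.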

Assay [16] can be described thus: cAMP Responsive Elements (CRE) small molecule antagonists, cell-based qHTS assay (AID 1963591; active = well fitted inhibition curve with a large enough effect in the signal ratio in the repeat runs, not every such curve was filed as active; the % refers to the signal ratio). The procedure, abridged: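 Reporter line CRE-bla HEK 293T in dialyzed-FBS DMEM; cells preincubated 18 h, treated 3 h with compound plus NKH477 (0.25 uM final); LiveBLAzer FRET, 2 h RT.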
Assay [17] deals with Beta-2 adrenergic receptor (Homo sapiens) (UniProt P07550). The assay can be described thus: Adrenergic beta2 receptor (ADRB2) small molecule agonists, cell-based qHTS assay (AID 1963593).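 Note: CHO cells stably overexpressing human ADRB2.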 The gist of the method: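 CHO cells stably over-expressing ADRB2 were plated overnight at 37C, then dosed with compounds plus a stimulation mix containing 100uM IBMX and 25uM Ro-20-1724 for 0.5hr at room temperature. cAMP was measured by HTRF competition, 1hr.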
Sequence of Beta-2 adrenergic receptor (Homo sapiens) (P07550 whole entry, looked up): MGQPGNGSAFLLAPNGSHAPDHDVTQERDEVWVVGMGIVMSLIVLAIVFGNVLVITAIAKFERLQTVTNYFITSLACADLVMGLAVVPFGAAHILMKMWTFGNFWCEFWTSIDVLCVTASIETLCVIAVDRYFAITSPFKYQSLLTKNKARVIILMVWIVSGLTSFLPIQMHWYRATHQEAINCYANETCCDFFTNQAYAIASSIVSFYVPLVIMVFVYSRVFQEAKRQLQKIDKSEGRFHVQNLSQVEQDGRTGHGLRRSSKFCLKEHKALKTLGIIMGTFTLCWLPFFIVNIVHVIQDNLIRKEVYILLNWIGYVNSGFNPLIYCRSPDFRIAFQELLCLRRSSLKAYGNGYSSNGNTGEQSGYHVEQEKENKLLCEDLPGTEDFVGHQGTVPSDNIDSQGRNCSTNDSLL

The nature of assay [18]: p53 small molecule agonists, cell-based qHTS assay (AID 1963582; active = well fitted activation curve with a large enough effect in the signal ratio in the repeat runs, not every such curve was filed as active; the % refers to the signal ratio). The procedure, abridged:
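Measured: fluorescence from cleaved LiveBLAzer substrate. System: p53RE-bla cells, 16 h compound treatment at 37 C, 2 h substrate step at room temperature.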

In assay [19] the target is 5-hydroxytryptamine receptor 2A (Homo sapiens) (UniProt P28223). Description: 5-hydroxytryptamine receptor 2A (HTR2A) small molecule antagonists, cell-based qHTS assay (AID 1963586). Note: nearly all actives have a fitted effect of over 45% in size. The gist of the method: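 CHO cells stably expressing human HTR2A were plated for 18 h at 37 C, then loaded with calcium dye for 1 h. Compounds were preincubated 5 min at room temperature before DOI (4 nM solution) was added. Kinetic fluorescence was read for 3 min.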
Sequence of 5-hydroxytryptamine receptor 2A (Homo sapiens) (P28223 whole entry, looked up): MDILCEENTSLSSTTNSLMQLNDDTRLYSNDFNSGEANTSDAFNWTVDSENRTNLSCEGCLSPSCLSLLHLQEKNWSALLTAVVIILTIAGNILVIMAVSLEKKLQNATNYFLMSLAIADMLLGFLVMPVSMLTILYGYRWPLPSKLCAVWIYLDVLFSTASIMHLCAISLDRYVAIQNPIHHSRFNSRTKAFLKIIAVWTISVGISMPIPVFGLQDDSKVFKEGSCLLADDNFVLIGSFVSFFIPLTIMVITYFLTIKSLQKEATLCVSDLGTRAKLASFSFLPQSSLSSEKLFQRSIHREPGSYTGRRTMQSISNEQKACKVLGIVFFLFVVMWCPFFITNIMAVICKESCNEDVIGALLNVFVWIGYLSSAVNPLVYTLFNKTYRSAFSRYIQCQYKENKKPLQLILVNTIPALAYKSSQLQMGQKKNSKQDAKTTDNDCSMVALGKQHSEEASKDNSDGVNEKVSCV

Sequence of Muscarinic acetylcholine receptor M1 (Homo sapiens) (P11229 whole entry, looked up): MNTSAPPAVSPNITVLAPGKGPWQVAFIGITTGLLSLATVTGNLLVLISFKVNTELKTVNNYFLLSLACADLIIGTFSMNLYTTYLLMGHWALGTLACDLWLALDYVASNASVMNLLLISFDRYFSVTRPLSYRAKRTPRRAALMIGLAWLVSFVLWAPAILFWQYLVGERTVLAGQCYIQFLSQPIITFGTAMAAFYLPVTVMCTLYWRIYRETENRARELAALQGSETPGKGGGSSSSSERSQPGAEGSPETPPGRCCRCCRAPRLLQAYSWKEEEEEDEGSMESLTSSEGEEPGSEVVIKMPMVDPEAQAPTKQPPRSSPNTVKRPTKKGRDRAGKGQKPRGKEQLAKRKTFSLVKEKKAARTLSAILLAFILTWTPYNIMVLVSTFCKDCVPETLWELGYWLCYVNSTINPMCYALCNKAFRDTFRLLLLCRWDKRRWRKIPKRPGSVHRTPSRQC
Sequence of Gonadotropin-releasing hormone receptor (Homo sapiens) (P30968 whole entry, looked up): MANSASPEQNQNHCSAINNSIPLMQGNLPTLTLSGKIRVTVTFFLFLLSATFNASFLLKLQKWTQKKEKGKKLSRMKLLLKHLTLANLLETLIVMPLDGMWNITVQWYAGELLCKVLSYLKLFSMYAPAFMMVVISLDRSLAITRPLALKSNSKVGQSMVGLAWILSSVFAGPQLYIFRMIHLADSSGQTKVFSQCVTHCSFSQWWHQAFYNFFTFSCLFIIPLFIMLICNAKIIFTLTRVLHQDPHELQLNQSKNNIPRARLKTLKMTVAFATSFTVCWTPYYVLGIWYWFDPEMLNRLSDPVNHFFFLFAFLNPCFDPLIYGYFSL
Sequence of KiSS-1 receptor (Homo sapiens) (Q969F8 whole entry, looked up): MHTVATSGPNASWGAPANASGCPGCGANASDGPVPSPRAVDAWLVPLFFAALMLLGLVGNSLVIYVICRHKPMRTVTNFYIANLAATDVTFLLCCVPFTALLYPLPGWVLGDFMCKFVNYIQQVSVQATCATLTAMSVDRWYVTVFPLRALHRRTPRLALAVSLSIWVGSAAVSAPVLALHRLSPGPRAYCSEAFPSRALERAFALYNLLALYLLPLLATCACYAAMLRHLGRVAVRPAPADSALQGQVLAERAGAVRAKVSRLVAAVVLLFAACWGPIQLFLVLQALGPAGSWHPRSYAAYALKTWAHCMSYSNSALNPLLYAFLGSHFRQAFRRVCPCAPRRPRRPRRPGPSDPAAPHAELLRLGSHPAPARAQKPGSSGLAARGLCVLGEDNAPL

Regarding `O=C(O)c1nc(Cl)c(Cl)c(Cl)c1Cl`, the Potency result in assay [1], in assay [3], in assay [4], in assay [5], in assay [6] and in [7] was “inactive” each time. Further, the Potency result in [8], in assay [9], in [10], in assay [11], in [12] and in assay [13] was “inactive” throughout. For the same compound, the Potency entry in assay [14] was “inactive”. For the same compound, the Potency in assay [2] is 30.6 µM (active).
For the compound `CC(O)C1CCCCC1` (stereo unspecified), the Potency entry in [1], in [2], in [3], in assay [4], in assay [5] and in assay [6] was “inactive” each time. Moreover, the Potency result in [7], in [8], in assay [9], in assay [10], in assay [11] and in assay [15] was “inactive” in each case. For the same compound, the Potency entry in assay [16], in assay [13] and in assay [14] was “inactive” in each case.
For `CC(C)COC(=O)C(C)C`, the Potency entry in [1], in assay [2], in assay [3], in assay [4], in assay [5] and in assay [6] was “inactive” in each case. In addition, the Potency entry in assay [7], in assay [8], in assay [9], in assay [10], in assay [11] and in assay [15] was “inactive” throughout. In addition, the Potency result in assay [16], in assay [12], in assay [17] and in assay [14] was “inactive” in each case.
For `CN1C(C(=O)Nc2ccccn2)=C(O)c2sccc2S1(=O)=O`, the Potency result in [1], in assay [2], in assay [3], in assay [4], in assay [5] and in assay [6] was “inactive” in each case. Also, the Potency entry in assay [7], in assay [8], in assay [15], in [16], in assay [12] and in assay [17] was “inactive” in each case. In addition, the Potency entry in assay [13] and in [14] was “inactive” throughout.
With `c1ccc(Cc2ccccc2)cc1`, the Potency entry in assay [1], in [2], in assay [3], in assay [4], in [5] and in assay [6] was “inactive” throughout. Besides, the Potency result in [7], in [18], in [19], in assay [9], in assay [10] and in [11] was “inactive” throughout. In addition, the Potency result in [15], in assay [16], in [12], in assay [13] and in assay [14] was “inactive” throughout.
For `O=C1CCCCC1C1CCCCC1` (stereo unspecified), the Potency result in assay [1], in assay [2], in assay [3], in assay [4], in assay [5] and in [6] was “inactive” throughout. The Potency entry in assay [7], in [19], in assay [9], in assay [10], in [11] and in assay [15] was “inactive” in each case. Further, the Potency result in assay [16], in assay [12], in assay [13] and in assay [14] was “inactive” throughout.
On to `Cc1ccc(N)cc1O`, for which the Potency entry in [1], in [3], in [4], in [5], in assay [7] and in assay [19] was “inactive” each time. Moreover, the Potency result in assay [9], in assay [10] and in assay [11] was “inactive” in each case. Besides, the Potency in assay [2] is 24.3 µM (active); in assay [6] it was 40.8 µM (active).
As for `O=C1CCCc2c1cc1ccc3cccc4ccc2c1c34`, the Potency entry in assay [1], in assay [3], in assay [4], in assay [5], in assay [6] and in assay [7] was “inactive” in each case. Besides, the Potency result in [19], in assay [9], in assay [10], in assay [11], in assay [16] and in assay [12] was “inactive” in each case. Besides, the Potency result in assay [13] and in assay [14] was “inactive” throughout. In assay [2], the Potency is 34.8 µM (active).
As to `N#Cc1ccc(C(c2ccc(C#N)cc2)n2cncn2)cc1`, the Potency entry in assay [1], in assay [2], in assay [3], in assay [4], in assay [5] and in assay [6] was “inactive” each time. Further, the Potency entry in [7], in [8], in [16], in [12], in assay [17] and in assay [13] was “inactive” throughout. The Potency result in assay [14] was “inactive”.
